Test results published in ChEMBL document CHEMBL3988442, “University of Dundee, Small-Polar-MMV Screening Library” (2021).
Screen size: about 48,000 compounds; about 13,000 (27%) showed an effect of 50% or more. The list shows a part of the results.

What follows are compounds tested on Wolbachia pipientis (assay: Anti-Wolbachia Cell-Based Screen). Conditions: 5 µM.
Assay type: functional
Set-up: scale not given: in the data most compounds retested in dose-response had high values

Point of comparison: `CC(C)[C@@H]1CN(Cc2cnc(C3CCCCC3)nc2)C[C@H]1C(=O)O`, “Percent Effect” value -8.433%. Against it:
- CN(C)S(=O)(=O)c1ccc(CNc2ccc(Cl)cn2)cc1 — higher, -2.882%
- CSCC(C)C(=O)NCc1c(C)nc2cc(=O)[nH]n2c1C (configuration not stated) — lower, -19.78%
- CCCc1nccn1-c1ccc(C(O)CN2CCOCC2)cc1 (configuration not stated) — higher, -2.856%
- CCc1nc2c(c(N3CCOCC3)n1)CCN(C(=O)c1ccon1)CC2 — higher, 0.9669%
- Cc1cc(C(C)NC(=O)CCn2nnc3ccccc3c2=O)c(C)o1 (configuration not stated) — higher, 5.131%
- CC(NC(=O)CCCc1ccc(Cl)cc1)c1nnn[nH]1 (configuration not stated) — lower, -9.693%
- O=C(CCCn1cnc2ccccc2c1=O)Nc1nc[nH]n1 — higher, 118.2%
- CC(NC(=O)CCCn1cnc2ccccc2c1=O)c1ncn[nH]1 (configuration not stated) — higher, 135.6%
- O=C(CCn1ccc2ncccc2c1=O)N1CCCC1 — higher, -7.075%
- Cn1cc2ncn(CCCOc3cccnc3)c(=O)c2n1 — higher, -2.569%
- Cc1noc(C)c1CN(C)C(=O)NCCOc1ccc(F)cc1F — lower, -11.52%
- O=C(NCC1=CCCCC1)C(c1cccnc1)N1CCOCC1 (configuration not stated) — higher, -8.257%
- CCCc1ccc(C(=O)N2CCc3c(nc(N(C)C)[nH]c3=O)C2)cc1 — higher, 0.7341%
- Cc1nc2c(c(N(C)C)n1)CCN(C(=O)CN1CCC(O)CC1)C2 — lower, -29.43%
- CCCc1ccc(C(=O)N2CCn3c(nnc3C(C)C)C2)cc1 — higher, 1.679%
- CCN(CC)CCC(=O)N1CCc2c(nc(N(C)C)nc2N(C)C)C1 — higher, -0.6304%
- CN(C)c1nc2c(c(=O)[nH]1)CCN(C(=O)c1ccc(=O)[nH]c1)C2 — higher, -0.009534%
- Cc1nc2c(c(N(C)C)n1)CCN(C(=O)c1sccc1S(N)(=O)=O)C2 — lower, -20.97%
- CCNc1ncc(C(=O)N2CCc3c(nc(C)nc3N(C)C)C2)cn1 — higher, 95.13%
- CCNc1ncc(C(=O)N2CCOC(CCCC(C)C)C2)cn1 (configuration not stated) — higher, 18.06%
- CCCc1ccc(C(=O)N2CCc3c(nc(C)nc3N(C)C)C2)cc1 — higher, 96.2%
- CCNc1ncc(C(=O)N2Cc3nc(C)[nH]c(=O)c3C2)cn1 — higher, 110.8%
- Cc1nc2c(c(N(C)C)n1)CCN(C(=O)c1ccc(N)nc1)C2 — higher, 84.83%
- CCNc1ncc(C(=O)N2CCC(c3ccccc3C(=O)O)C2)cn1 (configuration not stated) — higher, -1.411%
- NS(=O)(=O)c1cc(C(=O)N2CCCCC2)cs1 — higher, 6.219%
- CN(C)c1ccc(CC(=O)N[C@@H]2CCNC[C@H]2O)cc1 — higher, -6.485%
- O=C(NCc1ccc(Br)c(F)c1)Nc1cn[nH]c1 — higher, 110.2%
- CN(Cc1cnn(C)c1)C(=O)NCc1csc(Br)c1 — higher, 2.853%
- O=C(Cc1ccc(Br)s1)NCC(=O)Nc1cn[nH]c1 — higher, -7.073%
- CNS(=O)(=O)Cc1ccc(CNC(=O)Nc2cn[nH]c2)cc1 — higher, -4.432%
- COCCNc1ccc(CNC(=O)Nc2cn[nH]c2)cc1 — higher, -8.085%
- O=C(NCC1(N2CCOCC2)CCSC1)Nc1cn[nH]c1 (configuration not stated) — higher, 6.407%
- O=C(NCc1cc(Br)cs1)Nc1cn[nH]c1 — higher, 79.99%
- CN1CCC(NC(=O)NCc2csc(Br)c2)CC1 — higher, -1.868%
- O=C(NCc1csc(Br)c1)Nc1cn[nH]c1 — higher, 91.45%
- CN(CCNC(=O)c1scnc1Cl)c1ccccc1 — higher, -4.925%
- COc1ccc(OC)c(C2CCN(CC(C)(C)N3CCOCC3)C2)c1 (configuration not stated) — higher, -1.124%
- COc1ccc(C(C)N(C)Cc2c(C(C)(C)C)[nH]c3ncccc23)cc1 (configuration not stated) — higher, 103.1%
- COc1ccc(C(CN2CCN(C)CC2)Nc2ncccn2)cc1 (configuration not stated) — higher, -1.255%
- COc1ccc(C(C)N(C)Cc2c(C(C)C)[nH]c3ncccc23)cc1 (configuration not stated) — higher, 47.71%
- CCC(Nc1ncccn1)c1ccc(OC)cc1 (configuration not stated) — higher, 2.346%
- COc1ccc(C(C)N(C)Cc2c(C3CC3)[nH]c3ncccc23)cc1.Cl (configuration not stated) — higher, 91.7%
- COc1ccc2cc(CN(C)C(C)c3nc(C4CC4)no3)ccc2c1 (configuration not stated) — higher, 6.729%
- COCCN(C)CC(=O)N1C[C@@H](C)[C@](O)(C(C)C)C1 — higher, 89.33%
- COCC(=O)N1CCN(C(C)C(=O)NC(C)C)CC1 (configuration not stated) — higher, 2.538%
- COCC(=O)N1C[C@@H](C)[C@](O)(C(C)C)C1 — higher, 101.1%
- CC(C)[C@]1(O)CN(C(=O)CNC(N)=O)C[C@H]1C — higher, 90.92%
- COCCN(C)CC(=O)N1C[C@H]2CC[C@@H]1CN(C(=O)c1ccncc1)C2 — higher, 3.629%
- C[C@@H]1CN(C(=O)CCCN2CCOCC2)C[C@@]1(O)C1CC1 — lower, -18.09%
- CC(C)[C@]1(O)CN(C(=O)COCC(N)=O)C[C@H]1C — higher, 89.06%
- NC(=O)NCC(=O)N1CCC2(CC1)c1ccccc1CC2O (configuration not stated) — higher, -7.297%
- COCCN(C)CC(=O)N1C[C@@H](NC(C)=O)[C@H](c2ccc(OC)cc2)C1 — higher, 3.177%
- COCC(=O)N1CCC2(CC1)CC(OC)CO2 (configuration not stated) — lower, -10.72%
- CC1(Cc2ccccn2)NCCc2[nH]cnc21 (configuration not stated) — higher, 15.49%
- CCn1c(N)nc2cc(C(=O)N3Cc4ccccc4C3)cnc21 — higher, -3.386%
- CCCS(=O)(=O)N1CCC(Nc2c(F)cc(C#N)cc2F)CC1 — higher, 13.62%
- CSCCC(=O)N1CCN(CC(C)(C)O)CC1 — lower, -39.31%
- Cc1c(C(C)NCC2CCCC2)cnn1-c1ccc(F)cc1F (configuration not stated) — higher, 0.5195%
- O=C(CN1C=Nc2ccccc2S1(=O)=O)NCCc1cccs1 — higher, 3.571%
- COCCN(C)[C@@H]1c2ccccc2C2(CCNCC2)[C@H]1O — higher, 2.267%
- CC(C)NC(=O)CN1CCN(CC2CCOc3ccccc3C2)CC1 (configuration not stated) — higher, -2.637%
- Cc1cc(C(=O)NS(C)(=O)=O)ccc1I — higher, 1.042%
- Cc1nc2c(c(NCc3cc4ccccc4s3)n1)CCNCC2 — higher, -2.145%
- CCc1cnc(C)nc1NCCN1CCCCCC1 — higher, -2.933%
- CCc1cnc(C)nc1NCc1cnc2c(c1)CCC2 — higher, 83.93%
- Cc1nc2c(c(NCc3nc4ccccc4s3)n1)CCNCC2 — higher, 4.643%
- Nc1nc2c(c(NCc3ccncc3)n1)CCCC2 — lower, -16.82%
- Nc1nc2c(c(NCc3cnc4c(c3)CCC4)n1)CCNC2 — higher, 77.65%
- CCc1cnc(C)nc1NCCN1CCC(O)CC1 — higher, 8.36%
- Nc1nc2c(c(NCc3nc(-c4ccncc4)n[nH]3)n1)CCCC2 — higher, -1.758%
- Cc1nc2c(c(NCc3cnc4c(c3)CCC4)n1)CNC2 — higher, 90.56%
